Reference: PubChem BioAssay AID1159580 (chemical genetic matrix, 2015)
Where “and” joins values, the source holds several entries; their conditions need not be identical. Identical values can stand only once. Out of some 5,500 compounds screened, about 2,000 (36%) were called active. About 18% were inconclusive and are not listed. Cut-off read from the data, not from the text of the source: active = normalized growth mostly below about 0.91 (no sharp cut-off); inconclusive = no clear call, values can overlap the other calls; inactive = mostly above about 0.92. The list shows a part of the results.

Assay: chemical genetic growth profiling, strain panel (AID 1159580);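 note: tested at 20 µM; growth read once vehicle control cultures reached saturation at 30 °C; 1 = growth at the plate median or of vehicle wells; lower values mean less growth of the strain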
Details: growth OD

Measured: normalized growth

CCOC(=O)C(C)(C)Oc1ccc(Cl)cc1
inactive: S. cerevisiae deletion strains, locus YJR075W, strain HOC1, active compounds read low 1.01 and 0.998 | S. cerevisiae deletion strains, locus YKL009W, strain mrt4, active compounds read low 1.02 | S. cerevisiae deletion strains, locus YKL068W, active compounds read low 1 | S. cerevisiae deletion strains, locus YKL085W, strain MDH1 (second series), active compounds read low 1.01 | S. cerevisiae deletion strains, locus YKL085W, strain MDH1, active compounds read low 1.01 | S. cerevisiae deletion strains, locus YKL160W, strain elf1, active compounds read low 0.98 | S. cerevisiae deletion strains, locus YKL190W, strain CNB1, active compounds read low 1.01 | S. cerevisiae deletion strains, locus YKR001C, strain vps1, active compounds read low 0.975 | S. cerevisiae deletion strains, locus YKR026C, strain gcn3, active compounds read low 0.974 | S. cerevisiae deletion strains, locus YKR091W, strain srl3, active compounds read low 0.978 | S. cerevisiae deletion strains, locus YLL001W, strain dnm1, active compounds read low 0.987 | S. cerevisiae deletion strains, locus YLL026W, active compounds read low 0.97 | S. cerevisiae deletion strains, locus YLL041C, strain sdh2, active compounds read low 0.983 | S. cerevisiae deletion strains, locus YLR027C, strain aat2, active compounds read low 0.994 | S. cerevisiae deletion strains, locus YLR039C, strain RIC1, active compounds read low 0.986 | S. cerevisiae deletion strains, locus YLR058C, strain SHM2, active compounds read low 1.01 | S. cerevisiae deletion strains, locus YLR102C, strain apc9, active compounds read low 0.996 | S. cerevisiae deletion strains, locus YLR113W, strain HOG1, active compounds read low 0.943 | S. cerevisiae deletion strains, locus YLR221C, strain rsa3, active compounds read low 0.985 | S. cerevisiae deletion strains, locus YLR258W, strain gsy2, active compounds read low 0.986 | S. cerevisiae deletion strains, locus YLR262C, strain YPT6 (second series), active compounds read low 0.965 | S. cerevisiae deletion strains, locus YLR262C, strain YPT6, active compounds read low 0.985 | S. cerevisiae deletion strains, locus YLR268W, strain sec22, active compounds read low 1 | S. cerevisiae deletion strains, locus YLR320W, strain mms22, active compounds read low 0.944 | S. cerevisiae deletion strains, locus YLR330W, strain CHS5, active compounds read low 1 | S. cerevisiae deletion strains, locus YLR342W, strain FKS1 (second series), active compounds read low 0.988 | S. cerevisiae deletion strains, locus YLR342W, strain FKS1, active compounds read low 0.981 | S. cerevisiae deletion strains, locus YLR357W, strain rsc2, active compounds read low 1 | S. cerevisiae deletion strains, locus YLR370C, strain arc18, active compounds read low 0.983 | S. cerevisiae deletion strains, locus YLR371W, strain rom2, active compounds read low 0.971 | S. cerevisiae deletion strains, locus YLR384C, strain iki3, active compounds read low 0.969 | S. cerevisiae deletion strains, locus YLR418C, strain cdc73, active compounds read low 0.985 | S. cerevisiae deletion strains, locus YML016C, strain PPZ1, active compounds read low 1 | S. cerevisiae deletion strains, locus YML032C, strain rad52, active compounds read low 0.992 | S. cerevisiae deletion strains, locus YML120C, strain ndi1, active compounds read low 0.986 | S. cerevisiae deletion strains, locus YML124C, strain tub3, active compounds read low 0.998 | S. cerevisiae deletion strains, locus YMR058W, strain fet3, active compounds read low 0.987 | S. cerevisiae deletion strains, locus YMR078C, strain ctf18, active compounds read low 0.999 | S. cerevisiae deletion strains, locus YMR125W, strain sto1, active compounds read low 0.963 | S. cerevisiae deletion strains, locus YMR129W, active compounds read low 0.994 | S. cerevisiae deletion strains, locus YMR205C, strain PFK2, active compounds read low 0.934 | S. cerevisiae deletion strains, locus YMR223W, strain ubp8, active compounds read low 0.996 | S. cerevisiae deletion strains, locus YMR231W, strain pep5, active compounds read low 0.983 | S. cerevisiae deletion strains, locus YMR307W, strain GAS1, active compounds read low 0.996 | S. cerevisiae deletion strains, locus YNL067W, strain RPL9B, active compounds read low 1.01 | S. cerevisiae deletion strains, locus YNL071W, strain lat1, active compounds read low 0.98 | S. cerevisiae deletion strains, locus YNL128W, strain TEP1, active compounds read low 1.01 | S. cerevisiae deletion strains, locus YNL175C, strain NOP13, active compounds read low 1.01 | S. cerevisiae deletion strains, locus YNL183C, strain NPR1, active compounds read low 0.933 | S. cerevisiae deletion strains, locus YNL197C, strain WHI3, active compounds read low 1.01 | S. cerevisiae deletion strains, locus YNL209W, strain ssb2, active compounds read low 0.992 | S. cerevisiae deletion strains, locus YNL224C, strain SQS1, active compounds read low 0.991 | S. cerevisiae deletion strains, locus YNL233W, strain BNI4, active compounds read low 0.999 | S. cerevisiae deletion strains, locus YNL248C, strain rpa49, active compounds read low 0.979 | S. cerevisiae deletion strains, locus YNL250W, strain rad50, active compounds read low 1.02 | S. cerevisiae deletion strains, locus YNL271C, strain bni1, active compounds read low 0.997 | S. cerevisiae deletion strains, locus YNL298W, strain CLA4, active compounds read low 1 | S. cerevisiae deletion strains, locus YNL307C, strain MCK1, active compounds read low 1 | S. cerevisiae deletion strains, locus YNL322C, strain KRE1 (second series), active compounds read low 0.973 | S. cerevisiae deletion strains, locus YNL322C, strain KRE1, active compounds read low 1.01 and 1 | S. cerevisiae deletion strains, locus YNR049C, strain mso1, active compounds read low 0.985 | S. cerevisiae deletion strains, locus YNR052C, strain pop2, active compounds read low 1 | S. cerevisiae deletion strains, locus YOL006C, strain TOP1, active compounds read low 1.01 | S. cerevisiae deletion strains, locus YOL012C, strain htz1 0.891 | S. cerevisiae deletion strains, locus YOL147C, strain pex11, active compounds read low 0.988 | S. cerevisiae deletion strains, locus YOR001W, strain rrp6, active compounds read low 0.976 | S. cerevisiae deletion strains, locus YOR061W, strain CKA2, active compounds read low 1.01 | S. cerevisiae deletion strains, locus YOR069W, strain VPS5, active compounds read low 1 | S. cerevisiae deletion strains, locus YOR070C, strain gyp1, active compounds read low 0.995 | S. cerevisiae deletion strains, locus YOR080W, strain dia2, active compounds read low 0.97 | S. cerevisiae deletion strains, locus YOR083W, strain WHI5 (second series), active compounds read low 1.03 | S. cerevisiae deletion strains, locus YOR083W, strain WHI5, active compounds read low 0.982 | S. cerevisiae deletion strains, locus YOR106W, strain vam3, active compounds read low 0.999 | S. cerevisiae deletion strains, locus YOR136W, strain idh2, active compounds read low 1 | S. cerevisiae deletion strains, locus YOR144C, strain elg1, active compounds read low 0.995 | S. cerevisiae deletion strains, locus YOR184W, strain ser1, active compounds read low 0.943 | S. cerevisiae deletion strains, locus YOR231W, strain MKK1, active compounds read low 0.94 | S. cerevisiae deletion strains, locus YOR265W, strain rbl2, active compounds read low 0.991 | S. cerevisiae deletion strains, locus YOR270C, strain vph1, active compounds read low 0.987 | S. cerevisiae deletion strains, locus YOR290C, strain snf2, active compounds read low 0.976 | S. cerevisiae deletion strains, locus YOR316C, strain cot1, active compounds read low 0.997 | S. cerevisiae deletion strains, locus YPL051W, strain arl3, active compounds read low 0.984 | S. cerevisiae deletion strains, locus YPL055C, strain LGE1, active compounds read low 0.999 | S. cerevisiae deletion strains, locus YPL078C, strain atp4, active compounds read low 0.985 | S. cerevisiae deletion strains, locus YPL106C, strain sse1, active compounds read low 0.951 | S. cerevisiae deletion strains, locus YPL240C, strain hsp82, active compounds read low 0.988 | S. cerevisiae deletion strains, locus YPL241C, strain CIN2, active compounds read low 0.997 | S. cerevisiae deletion strains, locus YPL256C, strain CLN2, active compounds read low 0.923 | S. cerevisiae deletion strains, locus YPR119W, strain clb2, active compounds read low 0.993 | S. cerevisiae deletion strains, locus YPR141C, strain kar3, active compounds read low 0.992 | S. cerevisiae deletion strains, locus YPR163C, strain tif3, active compounds read low 0.995 | S. cerevisiae deletion strains, locus YPR167C, strain met16, active compounds read low 1 | S. cerevisiae deletion strains, strain wtn01, active compounds read low 0.993 | S. cerevisiae strains, strain wild type, active compounds read low 1
